Experimental data from PubChem BioAssay (Tox21).
Several values for one entry are separate records, joined by “and”; a condition that tells them apart may be missing. Identical values can stand only once. Results filed as inconclusive are left out. A structure can be active in one record and inactive in another. Activity calls are given as the source filed them. Unless noted, calls come from the whole dose curve; as a rule, active = well fitted curve in the direction sought with a large enough effect in the repeat runs; inconclusive = weak or mixed curves; inactive = no such curve, though single readings can be large; an effect the other way counts as inactive or inconclusive.

Assays:
[1] = qHTS assay to identify small molecule agonists of the vitamin D receptor (VDR) signaling pathway - cell viability counter screen (AID 743224); note: series mostly up to about 63 µM; nearly all actives have a fitted effect of over 50% in size
Method in brief: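 In parallel with the bla FRET readout, cytotoxicity toward VDR-bla cells after 16 h compound exposure was assessed by CellTiter-Glo, with luminescence recorded after a 30 min room-temperature incubation.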

[2] = qHTS assay to identify small molecule antagonists of the vitamin D receptor (VDR) signaling pathway - cell viability counter screen (AID 743225); note: nearly all actives have a fitted effect of over 50% in size
Method in brief: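 Compounds were pinned onto VDR-bla HEK 293T cells together with 1-alpha,25-dihydroxyvitamin D3 at 3 nM final. After 16 h at 37C and 5% CO2 plus the reporter readout, cell viability was measured by CellTiter-Glo luminescence (30 min, room temperature).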

[3] = qHTS assay to identify small molecule agonists of the NFkB signaling pathway (AID 1159509; active = well fitted curve in the direction sought with a large enough effect in the signal ratio in the repeat runs, not every such curve was filed as active; the % refers to the signal ratio; note: series mostly up to about 61 µM)
Method in brief: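 Readout: FRET fluorescence, 405 nm excitation, 460/530 nm emission; beta-lactamase expression disrupts FRET. Cells: ME-180 stably carrying NF-kB-driven bla reporter. Compound exposure 5 hr, 37 C, 5% CO2.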

[4] = qHTS assay to identify small molecule agonists of the NFkB signaling pathway - cell viability counter screen (AID 1159515; calls by dose curve; note: series mostly up to about 61 µM; nearly all actives have a fitted effect of over 55% in size)
Method in brief: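 Plate 2,000 NFkB-bla ME-180 cells/well; incubate overnight. Add compounds, 5 hr at 37 C. Add FRET substrate, 1.5 hr RT. Add CellTiter-Glo, 30 min RT; read luminescence.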

[5] = qHTS assay to identify small molecule agonists of the endoplasmic reticulum stress response signaling pathway (AID 1159516; active = well fitted activation curve with a large enough effect in the signal ratio in the repeat runs, not every such curve was filed as active; the % refers to the signal ratio)
Method in brief: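 Beta-lactamase expression from the ER stress response element in HeLa reporter cells is quantified with the LiveBLAzer B/G FRET substrate, read at 405 nm excitation after 2 hr at room temperature, following 5 hr compound treatment at 37 C.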

[6] = qHTS assay to identify small molecule agonists of the endoplasmic reticulum stress response signaling pathway - cell viability counter screen (AID 1159517; calls by dose curve; note: series mostly up to about 61 µM; nearly all actives have a fitted effect of over 50% in size)
Method in brief: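 Cytotoxicity of test compounds toward ESRE-bla HeLa cells was assessed after 5 hr exposure. The luminescent CellTiter-Glo signal was measured 30 min after reagent addition.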

[7] = qHTS assay to identify small molecule agonists of the AP-1 signaling pathway - cell viability counter screen (AID 1159525; calls by dose curve; note: nearly all actives have a fitted effect of over 55% in size; note: potency is the fitted concentration of half-maximal effect)
Method in brief: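 Each titration point was normalised to DMSO and tetra n-octyl ammonium bromide controls. The read was Cell Titer Glo luminescence after 30 min at RT, following 5 h compound exposure of ME-180 AP-1-bla cells at 37 °C.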

[8] = qHTS assay to identify small molecule agonists of the AP-1 signaling pathway (AID 1159526; calls by dose curve)
[9] = biological target: Retinoic acid receptor RXR-alpha (Homo sapiens) (UniProt P19793); test: qHTS assay to identify small molecule agonists of the RXR signaling pathway (AID 1159527; calls by dose curve; note: nearly all actives have a fitted effect of over 35% in size; note: potency is the fitted concentration of half-maximal effect)
Retinoic acid receptor RXR-alpha (Homo sapiens), sequence (P19793 whole entry, looked up): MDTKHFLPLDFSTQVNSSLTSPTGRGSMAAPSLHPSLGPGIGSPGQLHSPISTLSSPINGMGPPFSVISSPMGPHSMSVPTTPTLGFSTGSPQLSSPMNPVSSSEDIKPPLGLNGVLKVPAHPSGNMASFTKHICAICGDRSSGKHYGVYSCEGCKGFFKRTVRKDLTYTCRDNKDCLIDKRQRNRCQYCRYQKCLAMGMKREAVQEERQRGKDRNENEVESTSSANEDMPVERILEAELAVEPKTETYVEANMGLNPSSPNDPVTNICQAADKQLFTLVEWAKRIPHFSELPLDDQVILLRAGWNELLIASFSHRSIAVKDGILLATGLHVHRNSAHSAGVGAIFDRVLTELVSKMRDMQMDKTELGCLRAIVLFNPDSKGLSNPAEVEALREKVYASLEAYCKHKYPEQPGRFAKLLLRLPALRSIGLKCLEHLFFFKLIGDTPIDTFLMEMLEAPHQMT
Method in brief: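 Using 9-cis retinoic acid as the reference agonist, chemicals were tested in HEK 293T cells […] for 16 hr; substrate loading lasted 2 hr at room temperature.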

[10] = qHTS assay to identify small molecule agonists of the RXR signaling pathway - cell viability counter screen (AID 1159529); note: nearly all actives have a fitted effect of over 50% in size; note: potency is the fitted concentration of half-maximal effect
Method in brief: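 Compounds dissolved in DMSO were pinned onto HEK 293T cells carrying a beta-lactamase reporter under RXR-alpha control and incubated 16 hr. Cytotoxicity was then quantified by CellTiter-Glo luminescence.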

[11] = qHTS assay to identify small molecule antagonists of the retinoid acid receptor (RAR) signaling pathway - cell viability counter screen (AID 1159551); note: nearly all actives have a fitted effect of over 35% in size
Method in brief: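 Viability of C3RL4 cells is quantified from ATP by luminescence after 6 h treatment at 37 C with compounds and 1 uM retinol.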

[12] = qHTS assay to identify small molecule antagonists of the estrogen related receptor (ERR) signaling pathway from Tox21 library - cell viability counter screen (AID 1224834); note: nearly all actives have a fitted effect of over 30% in size; note: potency is the fitted concentration of half-maximal effect
Method in brief: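 In this quantitative HTS format, ERR cells receive compounds in DMSO and are incubated for 17.5 h at 37 C. Live-cell protease activity is then detected with CellTiter-Fluor.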

[13] = biological target: Luciferin 4-monooxygenase (Photinus pyralis) (UniProt P08659); test: qHTS assay to identify small molecule inhibitors of firefly luciferase (AID 1224835); note: nearly all actives have a fitted effect of over 25% in size; note: potency is the fitted concentration of half-maximal effect
Luciferin 4-monooxygenase (Photinus pyralis), sequence (P08659 whole entry, looked up): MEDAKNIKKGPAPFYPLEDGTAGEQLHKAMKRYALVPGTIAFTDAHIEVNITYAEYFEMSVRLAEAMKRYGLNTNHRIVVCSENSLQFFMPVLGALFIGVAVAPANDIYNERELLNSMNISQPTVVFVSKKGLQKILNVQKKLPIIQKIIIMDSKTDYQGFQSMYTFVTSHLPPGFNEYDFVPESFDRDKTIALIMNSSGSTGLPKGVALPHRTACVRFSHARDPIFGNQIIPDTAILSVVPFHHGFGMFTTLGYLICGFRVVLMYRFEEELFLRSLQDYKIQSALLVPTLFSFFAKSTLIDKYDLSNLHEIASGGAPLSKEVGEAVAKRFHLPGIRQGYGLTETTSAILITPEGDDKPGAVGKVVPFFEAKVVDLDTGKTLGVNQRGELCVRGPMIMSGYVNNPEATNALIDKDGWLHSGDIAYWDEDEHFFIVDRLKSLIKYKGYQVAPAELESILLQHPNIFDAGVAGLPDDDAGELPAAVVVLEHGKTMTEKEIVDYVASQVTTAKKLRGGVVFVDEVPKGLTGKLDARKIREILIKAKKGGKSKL
Method in brief: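 Quantitative HTS format; KM concentrations of both substrates. Purified P. pyralis FLuc activity quantified from luminescence images.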

[14] = qHTS assay to identify small molecule agonists of the constitutive androstane receptor (CAR) signaling pathway - cell viability counter screen (AID 1224836); note: series mostly up to about 92 µM; nearly all actives have a fitted effect of over 45% in size
Method in brief: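 23 h treatment, 37 C, 5% CO2. Cell line: HepG2 stably expressing hCAR with a CYP2B6-2.2kb construct. Co-treatment: PK11195, 0.75 uM final. Read-out: CellTiter-Fluor fluorescence intensity.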

[15] = qHTS assay to identify small molecule antagonists of the constitutive androstane receptor (CAR) signaling pathway - cell viability counter screen (AID 1224837); note: series mostly up to about 92 µM; nearly all actives have a fitted effect of over 45% in size
Method in brief: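 In quantitative HTS format, compounds at 15 concentrations were applied to HepG2 cells double-transfected with hCAR and CYP2B6-2.2kb under 50 nM CITCO stimulation; live-cell protease activity was read after 23 hr via CellTiter-Fluor.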

[16] = biological target: Nuclear receptor ROR-gamma (Homo sapiens) (UniProt P51449); test: qHTS assay to identify small molecule antagonists of the retinoid-related orphan receptor gamma (ROR-gamma) signaling pathway (AID 1159521; note: nearly all actives have a fitted effect of over 50% in size; note: potency is the fitted concentration of half-maximal effect)
Method in brief: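 Test compounds were applied to Tet-on RORγ CHO cells 2 h ahead of doxycycline hyclate (1 uM final). Luciferase reporter activity was quantified by luminescence after 16 h at 37 C and 5% CO2.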

[17] = qHTS assay to identify small molecule antagonists of the retinoic acid receptor (RAR) signaling pathway (AID 1159552; note: nearly all actives have a fitted effect of over 50% in size; note: potency is the fitted concentration of half-maximal effect)
Method in brief: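 Test chemicals and DMSO controls were pin-transferred onto C3RL4 cells a day after seeding; retinol (1 uM final) followed at once. Luminescent reporter output was quantified after 6 hr of co-incubation and 30 min with detection reagent.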

[18] = qHTS assay to identify small molecule agonists of the retinoic acid receptor (RAR) signaling pathway (AID 1159553); note: potency is the fitted concentration of half-maximal effect
Method in brief: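 Compounds dissolved in DMSO were pinned onto C3RL4 cells seeded the previous day, and plates were held 6 hr at 37 C. RARE-driven luciferase output was then read by luminescence.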

[19] = qHTS assay to identify small molecule antagonists of the retinoid-related orphan receptor gamma (ROR-gamma) signaling pathway - cell viability counter screen (AID 1159520); note: nearly all actives have a fitted effect of over 50% in size
Method in brief: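 Tet-on ROR gamma CHO cells (1,000/well) were plated 4 hr, given compounds in DMSO for 2 hr at 37 C, then induced with 1 uM final doxycycline for 16 hr. Viability was read as ATP by CellTiter-Glo luminescence after 30 min.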

[20] = qHTS assay to identify small molecule antagonists of the estrogen related receptor (ERR) signaling pathway - cell viability counter screen (AID 1224818);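 note: series mostly up to about 46 µM; viability measured after 17.5 h of compound exposure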
Method in brief: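 Cytotoxicity check run alongside the ERR antagonist screen: cells exposed to test compounds 17.5 h at 37 C, viability taken as CellTiter-Fluor fluorescence intensity.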

Measured: Potency

CCCCCCCCCCCCCCO
active: [13] 22.7 µM
not listed: [16] | [17] | [18] | [19] | [20]
inactive: all other assays above

CCCCC(CC)CO (stereo not given)
not listed: [1] | [9] | [17] | [18] | [19] | [20]
inactive: all other assays above

O=P(OC(CCl)CCl)(OC(CCl)CCl)OC(CCl)CCl
inactive and 27.3 µM (active): [17]
not listed: [8] | [12] | [16] | [19] | [20]
inactive: all other assays above

C=C(C)C(=O)O[C@H]1C[C@@H]2CC[C@@]1(C)C2(C)C
963 nM (active) and inactive: [16]
15.4 µM (active) and inactive: [10]
4.87 µM (active) and inactive: [7]
8.58 µM (active) and inactive: [12]
inactive: [1] | [2] | [3] | [4] | [5] | [6] | [8] | [11]
19.9 µM (active) and inactive: [13]

COCCCOc1ccnc(CS(=O)c2nc3ccccc3[nH]2)c1C (stereo not given)
active: [18] 3.84 µM
not listed: [1] | [2] | [9] | [13] | [19] | [20]
inactive: all other assays above

O=S(=O)(O)c1ccc2ccccc2c1
active: [9] 11 µM
not listed: [1] | [16] | [17] | [18] | [19] | [20]
inactive: all other assays above

CC(C)(N)CO
not listed: [1] | [7] | [9] | [17] | [18] | [19] | [20]
inactive: all other assays above

CC(=O)Nc1cccc(O)c1
not listed: [16] | [19] | [20]
inactive: all other assays above

C/C=C1/CC2C=CC1C2 (stereo not given)
not listed: [3] | [7] | [16] | [20]
inactive: all other assays above

O=C(O)CCCCCCCCCCC(=O)O
not listed: [1] | [9] | [17] | [18] | [19] | [20]
inactive: all other assays above

O=c1[nH]nnc2ccccc12
not listed: [1] | [7] | [9] | [17] | [18] | [19] | [20]
inactive: all other assays above

CC(c1cc2ccccc2s1)N(O)C(N)=O (stereo not given)
not listed: [16] | [17] | [18] | [19] | [20]
inactive: all other assays above

CC(=O)OCC(=O)[C@@]12N=C(C)O[C@@H]1C[C@H]1[C@@H]3CCC4=CC(=O)C=C[C@]4(C)[C@H]3[C@@H](O)C[C@@]12C
not listed: [9] | [17] | [19] | [20]
inactive: all other assays above

CCCCCCCC(=O)OC
not listed: [7] | [14] | [17] | [18] | [19] | [20]
inactive: all other assays above

CC(C)CC(=O)CC(C)C
not listed: [14] | [17] | [18] | [19] | [20]
inactive: all other assays above

CCCCC(CC)COC(=O)CCCCC(=O)OCC(CC)CCCC (stereo not given)
not listed: [1] | [9] | [19] | [20]
inactive: all other assays above

C#C[C@]1(O)CC[C@H]2[C@@H]3CCC4=CC(=O)CC[C@@H]4[C@H]3CC[C@@]21C
active: [16] 30.6 µM | [17] 27.3 µM and 11.9 µM
not listed: [1] | [9] | [19] | [20]
inactive: all other assays above

Cc1ccc2oc(=O)ccc2c1
not listed: [9] | [14] | [16] | [19] | [20]
inactive: all other assays above

O=c1[nH]c(=O)n([C@H]2C[C@H](O)[C@@H](CO)O2)cc1Br
not listed: [9] | [16] | [17] | [18] | [19]
inactive: all other assays above
